In the experiment the test system is Trichoderma virens ATCC 9645. The experiment can be described thus: growth yield (OD600) with compound + IPBC relative to untreated control; higher = less growth inhibition. As to conditions: compound concentration: 100 uM, IPBC concentration: 200 ng/ml. The method in brief: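 A biocide at 200 ng ml^−1 was co-applied to some wells, and library compounds were present in all test wells at 100 μM final. The wells held 100 μl of Trichoderma virens ATCC 9645 spores at 15,000 spores ml^−1 in potato dextrose broth, grown at 30 °C in 96-well plates, with OD600 read at 40 h and 72 h. Results are relative growth against the control without either agent, averaged across duplicate screens.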

Counter-ions that a name gives are not always drawn. ± gives the standard error. Screen size: about 1,300 compounds; about 130 (10%) showed an effect of 50% or more. The entries come from a sample that favours strong results as a whole.

As to `CCC[C@@H]1C[C@@H](C(=O)N[C@@H]([C@H]2O[C@H](SC)[C@H](O)[C@@H](O)[C@H]2O)[C@@H](C)O)N(C)C1` [Lincomycin hydrochloride] + CCCCNC(=O)OCC#CI [3-iodo-2-propynyl butylcarbamate (IPBC)], the growth yield (40 h) was determined as 85.8 ± 3.5% and the growth yield (72 h) was determined as 94.6 ± 2.3%.

Turning to `COCC1=C(C(=O)OC(C)OC(=O)OC(C)C)N2C(=O)[C@@H](NC(=O)/C(=N\OC)c3csc(N)n3)[C@H]2SC1` (some centres not stated) [Cefpodoxime proxetil] + CCCCNC(=O)OCC#CI [3-iodo-2-propynyl butylcarbamate (IPBC)], the growth yield reads like this: (40 h) 121 ± 3.5%; (72 h) 113.6 ± 0.94%.

As to `Nc1cc(N2CCCCC2)nc(N)[n+]1[O-]` [Minoxidil] + CCCCNC(=O)OCC#CI [3-iodo-2-propynyl butylcarbamate (IPBC)], the growth yield reads like this: (40 h) 90.1 ± 2.1%; (72 h) 93.5 ± 1.7%.

As for `C[C@]12CC[C@H](O)C[C@H]1CC[C@@H]1[C@@H]2C[C@@H](O)[C@]2(C)[C@@H](C3=CC(=O)OC3)CC[C@]12O` [Digoxigenin] + CCCCNC(=O)OCC#CI [3-iodo-2-propynyl butylcarbamate (IPBC)], the growth yield stood at 86.6 ± 2.7% (40 h) and 90.72 ± 0.32% (72 h).

For the molecule `COC(=O)[C@@H]1[C@H]2C[C@H]3c4[nH]c5ccccc5c4CCN3C[C@@H]2CC[C@@H]1O` [Yohimbine hydrochloride] + CCCCNC(=O)OCC#CI [3-iodo-2-propynyl butylcarbamate (IPBC)], the growth yield worked out at 82.4 ± 1.1% (40 h) and 89.25 ± 0.73% (72 h).

As for `Nc1nc2[nH]cc(CCc3ccc(C(=O)N[C@@H](CCC(=O)O)C(=O)O)cc3)c2c(=O)[nH]1` [Pemetrexed disodium] + CCCCNC(=O)OCC#CI [3-iodo-2-propynyl butylcarbamate (IPBC)], the growth yield runs as follows: (40 h) 94.8 ± 7.2%; (72 h) 94 ± 4%.

As to `CC(CN1c2ccccc2Sc2ccccc21)N(C)C` (configuration not stated) [Promethazine hydrochloride] + CCCCNC(=O)OCC#CI [3-iodo-2-propynyl butylcarbamate (IPBC)], the growth yield turned out to be 78.2 ± 1.9% (40 h) and 94.3 ± 4.1% (72 h).

`CCN(CC)C(C)CN1c2ccccc2Sc2ccccc21` (configuration not stated) [Ethopropazine hydrochloride] + CCCCNC(=O)OCC#CI [3-iodo-2-propynyl butylcarbamate (IPBC)]: the growth yield is, setting by setting: (40 h) 72.4 ± 3.8%; (72 h) 89.2 ± 1.6%.

For the molecule `CCSc1ccc2c(c1)N(CCCN1CCN(C)CC1)c1ccccc1S2` [Thiethylperazine dimalate] + CCCCNC(=O)OCC#CI [3-iodo-2-propynyl butylcarbamate (IPBC)], the growth yield came out at 4.45 ± 0.32% (40 h) and 3.25 ± 0.1% (72 h).

With `C[C@]12C=CC(=O)C=C1CC[C@H]1[C@@H]3C[C@@H](O)[C@](O)(C(=O)CO)[C@@]3(C)C[C@H](O)[C@@]12F` [Triamcinolone] + CCCCNC(=O)OCC#CI [3-iodo-2-propynyl butylcarbamate (IPBC)], the growth yield (40 h) was 98.3 ± 3% and the growth yield (72 h) was 97.5 ± 1.9%.

Turning to `COc1ccc(-c2cc(=S)ss2)cc1` [Anethole-trithione] + CCCCNC(=O)OCC#CI [3-iodo-2-propynyl butylcarbamate (IPBC)], the growth yield by setting is: (40 h) 77 ± 1.8%; (72 h) 74.9%.

With `CO[C@]12C[C@@H](COC(=O)c3cncc(Br)c3)CN(C)[C@@H]1Cc1cn(C)c3cccc2c13` [Nicergoline] + CCCCNC(=O)OCC#CI [3-iodo-2-propynyl butylcarbamate (IPBC)], the growth yield by setting is: (40 h) 74.2 ± 8.4%; (72 h) 93 ± 5.3%.

For `CN1C[C@H](CNC(=O)OCc2ccccc2)C[C@@H]2c3cccc4c3c(cn4C)C[C@H]21` [Metergoline] + CCCCNC(=O)OCC#CI [3-iodo-2-propynyl butylcarbamate (IPBC)], the growth yield (40 h) came out at 45.4 ± 15% and the growth yield (72 h) was 112 ± 9.5%.

In the case of `CN1C[C@H](C(=O)N[C@]2(C)O[C@@]3(O)[C@@H]4CCCN4C(=O)[C@H](Cc4ccccc4)N3C2=O)C[C@@H]2c3cccc4[nH]cc(c34)C[C@H]21` [Dihydroergotamine tartrate] + CCCCNC(=O)OCC#CI [3-iodo-2-propynyl butylcarbamate (IPBC)], the growth yield by setting is: (40 h) 105 ± 5.2%; (72 h) 107 ± 2.3%.

As to `CC[C@H](C)C(=O)O[C@H]1C[C@@H](C)C=C2C=C[C@H](C)[C@H](CC[C@@H]3C[C@@H](O)CC(=O)O3)[C@H]21` [Lovastatin] + CCCCNC(=O)OCC#CI [3-iodo-2-propynyl butylcarbamate (IPBC)], the growth yield runs as follows: (40 h) 104 ± 4%; (72 h) 103 ± 1.6%.

As to `CN1CCN(C(=O)OC2c3nccnc3C(=O)N2c2ccc(Cl)cn2)CC1` (configuration not stated) [Zopiclone] + CCCCNC(=O)OCC#CI [3-iodo-2-propynyl butylcarbamate (IPBC)], the growth yield reads like this: (40 h) 91.8 ± 2.5%; (72 h) 93 ± 1.4%.

On to `CC(=O)OC[C@H]1O[C@@H]([S-])[C@H](OC(C)=O)[C@@H](OC(C)=O)[C@@H]1OC(C)=O.CCP(CC)CC.[Au+]` [Auranofin] + CCCCNC(=O)OCC#CI [3-iodo-2-propynyl butylcarbamate (IPBC)], for which the growth yield (40 h) was 23.2 ± 1.3% and the growth yield (72 h) stood at 29.7 ± 2.4%.

With `CO[C@H]1/C=C/O[C@@]2(C)Oc3c(C)c(O)c4c(c3C2=O)C2=NC3(CCN(CC(C)C)CC3)NC2=C(NC(=O)/C(C)=C\C=C\[C@H](C)[C@H](O)[C@@H](C)[C@@H](O)[C@@H](C)[C@H](OC(C)=O)[C@@H]1C)C4=O` [Rifabutin] + CCCCNC(=O)OCC#CI [3-iodo-2-propynyl butylcarbamate (IPBC)], the growth yield reads like this: (40 h) 99.4%; (72 h) 97.1 ± 8.4%.

With `CC(=O)OCC1=C(C(=O)O)N2C(=O)[C@@H](NC(=O)Cc3cccs3)[C@H]2SC1` [Cephalothin sodium salt] + CCCCNC(=O)OCC#CI [3-iodo-2-propynyl butylcarbamate (IPBC)], the growth yield (40 h) is 91.7 ± 8.4% and the growth yield (72 h) turned out to be 90.9 ± 7.9%.

Turning to `CCC(Cc1c(I)cc(I)c(N)c1I)C(=O)O` (configuration not stated) [Iopanoic acid] + CCCCNC(=O)OCC#CI [3-iodo-2-propynyl butylcarbamate (IPBC)], the growth yield (40 h) was found to be 70.2 ± 2.5% and the growth yield (72 h) was found to be 88.3 ± 4.4%.

As to `COc1c(N2C[C@@H]3CCCN[C@@H]3C2)c(F)cc2c(=O)c(C(=O)O)cn(C3CC3)c12` [Moxifloxacin] + CCCCNC(=O)OCC#CI [3-iodo-2-propynyl butylcarbamate (IPBC)], the growth yield is, setting by setting: (40 h) 109 ± 2.7%; (72 h) 105 ± 3.5%.

As to `O=C1c2ccccc2S(=O)(=O)N1CCCCN1CCN(c2ncccn2)CC1` [Ipsapirone] + CCCCNC(=O)OCC#CI [3-iodo-2-propynyl butylcarbamate (IPBC)], the growth yield runs as follows: (40 h) 87.4 ± 4.8%; (72 h) 90.7 ± 1.8%.

For the molecule `Cc1ccc(N(CC2=NCCN2)c2cccc(O)c2)cc1` [Phentolamine hydrochloride] + CCCCNC(=O)OCC#CI [3-iodo-2-propynyl butylcarbamate (IPBC)], the growth yield runs as follows: (40 h) 86.25 ± 0.79%; (72 h) 97.64 ± 0.73%.

Consider `CCCCCC[C@H]1C(=O)O[C@H](C)[C@H](NC(=O)c2cccc(NC=O)c2O)C(=O)O[C@@H](C)[C@@H]1OC(=O)CC(C)C` [Antimycin A] + CCCCNC(=O)OCC#CI [3-iodo-2-propynyl butylcarbamate (IPBC)], for which the growth yield is, setting by setting: (40 h) 17.6 ± 1.1%; (72 h) 42.9 ± 2.4%.

For `COc1cccc(C2(O)CCCCC2CN(C)C)c1` (configuration not stated) [Tramadol hydrochloride] + CCCCNC(=O)OCC#CI [3-iodo-2-propynyl butylcarbamate (IPBC)], the growth yield is, setting by setting: (40 h) 87.5 ± 2.1%; (72 h) 90.51 ± 0.73%.

Consider `COCCCOc1cc(C[C@@H](C[C@H](N)[C@@H](O)C[C@H](C(=O)NCC(C)(C)C(N)=O)C(C)C)C(C)C)ccc1OC` [Aliskiren hemifumarate] + CCCCNC(=O)OCC#CI [3-iodo-2-propynyl butylcarbamate (IPBC)], for which the growth yield is, setting by setting: (40 h) 93.4 ± 5.1%; (72 h) 99.1 ± 1.1%.

As for `CCOc1ccccc1OC(c1ccccc1)C1CNCCO1` (configuration not stated) [Reboxetine mesylate] + CCCCNC(=O)OCC#CI [3-iodo-2-propynyl butylcarbamate (IPBC)], the growth yield came out at 82.92 ± 0.32% (40 h) and 90.61 ± 0.63% (72 h).

Consider `CC(N)C(O)c1ccccc1` (configuration not stated) [Phenylpropanolamine hydrochloride] + CCCCNC(=O)OCC#CI [3-iodo-2-propynyl butylcarbamate (IPBC)], for which the growth yield (40 h) amounted to 97.1 ± 7.5% and the growth yield (72 h) was 101 ± 3.5%.

With `CCc1cccc(CC)c1NC(=O)CN(CC(=O)O)CC(=O)O` [Etifenin] + CCCCNC(=O)OCC#CI [3-iodo-2-propynyl butylcarbamate (IPBC)], the growth yield by setting is: (40 h) 87.7 ± 4.1%; (72 h) 94.4 ± 2.3%.

For the molecule `O=C(O)CN(CCN(CC(=O)O)CC(=O)O)CCN(CC(=O)O)CC(=O)O` [Pentetic acid] + CCCCNC(=O)OCC#CI [3-iodo-2-propynyl butylcarbamate (IPBC)], the growth yield is, setting by setting: (40 h) 18.7 ± 1.6%; (72 h) 88.41 ± 0.73%.

For `O=P(O)(O)C(O)(Cc1cccnc1)P(=O)(O)O` [Risedronic acid monohydrate] + CCCCNC(=O)OCC#CI [3-iodo-2-propynyl butylcarbamate (IPBC)], the growth yield by setting is: (40 h) 88.8 ± 2.7%; (72 h) 91.66 ± 0.42%.

For the molecule `COc1ccc(C[C@@H]2c3cc(OC)c(OC)cc3CC[N@+]2(C)CCC(=O)OCCCCCOC(=O)CC[N@@+]2(C)CCc3cc(OC)c(OC)cc3[C@H]2Cc2ccc(OC)c(OC)c2)cc1OC` [Cisatracurium besylate] + CCCCNC(=O)OCC#CI [3-iodo-2-propynyl butylcarbamate (IPBC)], the growth yield reads like this: (40 h) 78.3 ± 2.1%; (72 h) 85.9 ± 4.1%.

As for `CC1=C(/C=C/C(C)=C/C=C/C(C)=C\C(=O)O)C(C)(C)CCC1` [Isotretinoin] + CCCCNC(=O)OCC#CI [3-iodo-2-propynyl butylcarbamate (IPBC)], the growth yield by setting is: (40 h) 83.5%; (72 h) 105 ± 16%.

Regarding `N=C(N)c1ccc(OCCCCCOc2ccc(C(=N)N)cc2)cc1` [Pentamidine isethionate] + CCCCNC(=O)OCC#CI [3-iodo-2-propynyl butylcarbamate (IPBC)], the growth yield is, setting by setting: (40 h) 2.7 ± 0.48%; (72 h) 2.1 ± 0.42%.

Regarding `CCCCOc1ccc(C(=O)CCN2CCCCC2)cc1` [Dyclonine hydrochloride] + CCCCNC(=O)OCC#CI [3-iodo-2-propynyl butylcarbamate (IPBC)], the growth yield reads like this: (40 h) 75.4 ± 1.1%; (72 h) 90.8 ± 1.5%.

Regarding `CCCCOc1ccc(CC(=O)NO)cc1` [Bufexamac] + CCCCNC(=O)OCC#CI [3-iodo-2-propynyl butylcarbamate (IPBC)], the growth yield runs as follows: (40 h) 99.59 ± 0.16%; (72 h) 95.438 ± 1e-14%.

For the origin of these results see the supplement of paper PMC8007513.
